Records with an inconclusive call do not appear. Active and inactive are the calls of the source. Unless noted, calls follow the shape of the full dose curve.
What was measured:
[1] = Primary qHTS for inhibitors of SARS-S pseudo-typed particle cell entry (AID 1479145); details: SARS-S pseudotyped particle cell entry, luciferase reporter; series mostly up to 57.1 µM; also: nearly all actives have a fitted effect of over 45% in size; also: potency is read from the fitted curve at half-maximal effect
[2] = Primary qHTS for Huh7 cytotoxicity: counterscreen for inhibitors of MERS-S pseudotyped particle cell entry (AID 1479147); details: cell viability read-out; series mostly up to 57.1 µM
[3] = Primary qHTS for inhibitors of MERS-S pseudo-typed particle cell entry (AID 1479149); details: MERS-S pseudotyped particle entry, luciferase; series mostly up to 57.1 µM; also: nearly all actives have a fitted effect of over 60% in size
[4] = Primary qHTS for Vero E6 cytotoxicity: counterscreen for inhibitors of SARS-S pseudo-typed particle cell entry (AID 1479150); details: cell viability; series mostly up to 57.1 µM
[5] = Confirmatory qHTS for VERO E6 Cytotoxicity Assay: Counterscreen for SARS-CoV-2 CPE Assay (AID 1508605); details: cell viability luminescence; series mostly up to 20 µM; also: nearly all actives have a fitted effect of over 60% in size
[6] = Primary qHTS for inhibitors of La Crosse Virus (LACV) - induced cell death in SH-SY5Y cells (AID 1508616; active = well fitted curve in the direction sought with a large enough effect; an effect the other way counts as inactive or inconclusive;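 also: top concentration of the series differs between compounds; higher means more rescue of cells from virus-induced death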); details: SH-SY5Y LACV cytopathicity rescue, ATP luminescence, 6 d; series mostly up to 4.29 µM
How it was run: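 Screening measures cell viability in LACV-infected SH-SY5Y cultures. Compound was added before virus (0.01 MOI), and ATP was detected by luminescence 6 days later.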

[7] = molecular target: Calcium and integrin-binding protein 1 (Homo sapiens) (UniProt Q99828); assay: Primary qHTS for Identification of Calcium Integrin Binding Protein 1 (CIB1) Competitor (AID 1508620; active = well fitted curve in the direction sought with a large enough effect; an effect the other way counts as inactive or inconclusive;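 also: GST tagged CIB1 binding a fluorescein labelled alphaIIb integrin peptide tracer; top concentration of the series differs between compounds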); details: CIB1-GST / FITC-alphaIIb peptide fluorescence polarization; series mostly up to 114 µM
How it was run: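 Fluorescence polarization competition: GST-tagged CIB1 (1 uM final) preincubated with compound 15 min at room temperature, then FITC-labelled alphaIIb peptide (100 nM final) added. After 15 min at room temperature, polarization read at Ex 480/Em 540.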

[8] = Confirmatory qHTS for activators (rescue) of SARS-CoV-2 Cytopathic Effect (CPE) (AID 1508606); details: Vero E6 SARS-CoV-2 CPE rescue, viability luminescence; series mostly up to 20 µM; also: potency is read from the fitted curve at half-maximal effect; nearly all actives have a fitted effect of over 70% in size

Measured: Potency

Sequence of Calcium and integrin-binding protein 1 (Homo sapiens) (Q99828 whole entry, looked up): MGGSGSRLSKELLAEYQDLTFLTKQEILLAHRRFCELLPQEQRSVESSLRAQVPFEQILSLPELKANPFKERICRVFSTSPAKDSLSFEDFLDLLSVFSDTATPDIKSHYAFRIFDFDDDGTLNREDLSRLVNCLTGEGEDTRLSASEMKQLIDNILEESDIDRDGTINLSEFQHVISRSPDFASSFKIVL

Cc1ccc(-c2cc(C(F)(F)F)nn2-c2ccc(S(N)(=O)=O)cc2)cc1
inactive: [1] | [2] | [3] | [4] | [5]

CC1(C)S[C@@H]2[C@H](NC(=O)C(C(=O)O)c3ccccc3)C(=O)N2[C@H]1C(=O)O (stereo partly drawn)
inactive: [1] | [2] | [3] | [4]

CCC(C(N)=O)N1CCCC1=O (stereo not drawn)
not listed: [5] | [8]
inactive: all other assays above

O=C(OC1C[C@H]2CC[C@@H](C1)[N+]21CCCC1)C(O)(c1ccccc1)c1ccccc1 (stereo partly drawn)
inactive: [1] | [2] | [3] | [4]

O=NN(CCCl)C(=O)NC1CCCCC1
inactive: [1] | [2] | [3] | [4]

CC(C)(C)NCC(O)c1cc(Cl)c(N)c(Cl)c1 (stereo not drawn)
not listed: [5] | [8]
inactive: all other assays above

CCC1(c2ccccc2)C(=O)NCNC1=O
inactive: [1] | [2] | [3] | [4]

Oc1ccc(Cl)cc1Cc1ccccc1
inactive: [1] | [2] | [3] | [4] | [7]

COC(=O)[C@H]1[C@H]2C[C@@H]3c4[nH]c5cc(OC)ccc5c4CCN3C[C@H]2C[C@@H](OC(=O)c2cc(OC)c(OC)c(OC)c2)[C@@H]1OC
active: [8] 10 µM
inactive: [1] | [2] | [4] | [5]

Cn1c(=O)c2c(ncn2CC(O)CO)n(C)c1=O (stereo not drawn)
inactive: [1] | [2] | [4]

CCCN1C[C@H](CSC)C[C@@H]2c3cccc4[nH]cc(c34)C[C@H]21
inactive: [1] | [2] | [4]

CCOC(=O)N1CCC(=C2c3ccc(Cl)cc3CCc3cccnc32)CC1
inactive: [1] | [2] | [4]

CCC[C@H](N[C@@H](C)C(=O)N1[C@H](C(=O)O)C[C@@H]2CCCC[C@@H]21)C(=O)OCC
inactive: [1] | [2] | [4]

CC[C@@]1(O)C(=O)OCc2c1cc1n(c2=O)Cc2cc3c(CN(C)C)c(O)ccc3nc2-1
active: [1] 3.16 µM
inactive: [2] | [4]

CN1C(=O)CC(C)(c2ccccc2)C1=O (stereo not drawn)
inactive: [1] | [2] | [4]

C[C@H]1O[C@@H](O[C@H]2[C@@H](O)C[C@H](O[C@H]3[C@@H](O)C[C@H](O[C@H]4CC[C@@]5(C)[C@H](CC[C@@H]6[C@@H]5CC[C@]5(C)[C@@H](C7=CC(=O)OC7)CC[C@]65O)C4)O[C@@H]3C)O[C@@H]2C)C[C@H](O)[C@@H]1O
inactive: [1] | [3]
